# Compound activity: PubChem, National Center for Advancing Translational Sciences (NCATS)
# This is a sample that favours compounds with a hit; in the whole collection about 4.4% have one here.
# D1 ag = activates the human D1 dopamine receptor. AID 504660. P21728. activation, % at 2 µM. HEK293 T-REx D1 cells, calcium flux, agonist mode. actives 1% (n = 360,000); further: 0% is about no effect
#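 Agonism was scored from calcium flux recorded over 180 s (1 read/s) after pintool compound addition, following a 10-cycle baseline. Cells were inducible force-coupled HEK293 TREx D1, plated overnight at 30 C and loaded with no-wash calcium dye.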
# D1 PAM = enhances dopamine response at the human D1 receptor; P21728; potentiation, % at 10 µM; HEK293 TREx D1 cells, calcium flux, dopamine EC20 potentiation; actives 0.036% (n = 360,000); AID 504651; in the data active means potentiation above about 30%; further: 0% is about no effect
# USP1-UAF1 inh = USP1/UAF1 (human) deubiquitinase inhibition. Potency, µM (highest dose often 57.1 µM), for inactives: top-dose activity change, negative = inhibition, hits mostly inhibitors. AID 743255. recombinant USP1/UAF1, Ub-Rhodamine cleavage fluorescence. actives 0.23% (n = 390,000); active means well fitted inhibition curve with a large enough effect; inconclusive means small, poorly fitted or top-dose-only effect; inactive means no such curve, though single readings can be large or run the other way; further: potency means the concentration at half of the fitted maximal effect; on the % scale 0 is the no-effect control and ±100 the full control effect; nearly all actives have a fitted effect of over 60% in size
# Target sequence (O94782 whole entry, looked up): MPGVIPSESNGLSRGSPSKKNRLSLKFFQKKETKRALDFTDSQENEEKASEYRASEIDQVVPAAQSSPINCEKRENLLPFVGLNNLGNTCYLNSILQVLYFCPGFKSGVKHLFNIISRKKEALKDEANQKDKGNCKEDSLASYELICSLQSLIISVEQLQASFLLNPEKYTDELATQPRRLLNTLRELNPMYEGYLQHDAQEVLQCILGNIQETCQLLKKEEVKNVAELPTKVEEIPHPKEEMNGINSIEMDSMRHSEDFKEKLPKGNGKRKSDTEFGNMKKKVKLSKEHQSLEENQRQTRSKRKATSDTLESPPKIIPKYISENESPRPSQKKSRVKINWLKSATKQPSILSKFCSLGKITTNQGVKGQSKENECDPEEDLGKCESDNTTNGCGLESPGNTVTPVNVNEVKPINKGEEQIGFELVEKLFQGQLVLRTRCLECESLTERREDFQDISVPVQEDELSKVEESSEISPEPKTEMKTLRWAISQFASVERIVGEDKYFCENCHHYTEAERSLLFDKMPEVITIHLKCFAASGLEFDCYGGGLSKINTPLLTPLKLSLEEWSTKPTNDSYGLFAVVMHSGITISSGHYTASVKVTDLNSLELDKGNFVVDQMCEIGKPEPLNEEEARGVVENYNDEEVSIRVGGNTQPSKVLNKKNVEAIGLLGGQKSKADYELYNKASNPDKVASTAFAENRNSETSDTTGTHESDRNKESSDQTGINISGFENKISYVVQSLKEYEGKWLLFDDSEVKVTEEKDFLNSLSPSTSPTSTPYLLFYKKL
#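 1 nM enzyme complex + cpd, 15 min RT; start with Ub-Rho 150nM final; kinetic fluorescence ex 480/em 540, 6 reads q60 s. Buffer 50mM HEPES pH 7.8, 0.5mM EDTA, 0.1 mg/ml BSA, 1mM TCEP, 0.01% Tween-20.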
# TRHR PAM = allosterically enhances the human TRH receptor | TRHR cells, fluo-8 calcium fluorescence, EC20 TRH enhancement | P34981 | enhancement, % at 2 µM | actives 0.66% (n = 360,000) | AID 493056; in the data active means enhancement above about 30%; further: 0% is about no effect
#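 Enhancer read-out: after compound pinning and an initial kinetic agonist-mode read, an EC20 of TRH (10 nM final) was injected and fluo-8 calcium signal (Ex 480/Em 530) followed at 1 s/cycle for 100 cycles in TRHR-expressing cells.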
# D1 antag = blocks dopamine activation of the human D1 receptor; actives 3.2% (n = 360,000); activity change, negative = inhibition, % at 10 µM; HEK293 TREx D1 cells, calcium flux, dopamine EC80; hits give low values; in the data active means activity change below about -30%; further: on the % scale 0 is the no-effect control and ±100 the full control effect
#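 Allosteric or orthosteric antagonism assessed as attenuation of the calcium response to EC80 dopamine, added 180 s after compound, in induced HEK293 Trex D1 cells loaded with no-wash calcium dye.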
# TRHR ag = TRH receptor (human) agonism. P34981. TRHR cells, calcium flux fluo-8, FDSS agonist mode. activation, % at 2 µM. actives 0.18% (n = 360,000). AID 493084; further: 0% is about no effect
#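 Read-out: compound-evoked intracellular calcium rise in TRHR cells, fluo-8 dye, kinetic FDSS fluorescence at 1 s/cycle following a 10-cycle baseline. Cells cultured overnight before dye loading (30 min–1.5 h, RT).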
# Numbers without * were called inactive; ? = inconclusive; · = no result shown. Unless noted, no stated cut-off is given here; in the data, active means activation above about 30%; inactive means the rest.
SMILES,D1 ag,D1 PAM,USP1-UAF1 inh,TRHR PAM,D1 antag,TRHR ag
COc1ccc([N+](=O)[O-])cc1NC(=O)CCN1CCN(c2ccccc2OC)CC1,1,-14,-17%,-4,-46*,1
Cc1noc(C)c1CSCC(=O)N(C)CC(=O)Nc1ccc(F)cc1,3,4,3%,3,-1,0
Cc1nc2c(c(C)nn2-c2ccccc2)c(C)c1CCC(=O)Nc1ccc(CN2CCCC2)cc1,22,-17,-19%,1,-39*,1
CCc1cc(=O)[nH]c(SCC(=O)NCc2ccc3c(c2)OCO3)n1,0,-1,-24%,8,-17,0
COc1ccc(NC(=O)Cn2c(SCc3ccc(C)cc3)nc3cccnc32)cc1OC,2,-1,-13%,-1,-11,0
COc1ccc(/C(O)=C/c2nc3ccccc3n(-c3ccccc3)c2=O)cc1,39*,-2,?,2,-7,23
Cc1c(Cl)cccc1NC(=O)Cn1c(=O)n(Cc2ccco2)c(=O)c2oc3ccccc3c21,0,-4,1%,3,-4,0
Cc1cccc(C)c1N1C(=O)CC(N(O)c2ccccc2)C1=O (configuration not stated),6,-8,3%,-3,-31*,2
CCN(CC)C(=O)Cn1cc(C(=O)C(=O)NCCc2ccc(S(N)(=O)=O)cc2)c2ccccc21,2,-13,-9%,-3,-74*,1
CC(C)(C)C(=O)/C=c1\s/c(=C\c2ccc(-c3ccc([N+](=O)[O-])cc3)o2)c(=O)n1CC(=O)NC(N)=O,894*,-11,7.9µM*,-28,8,215*
Clc1ccc(-c2nc3nc4ccccc4nc3n2Cc2ccco2)cc1,2,-10,-13%,-12,-41*,-1
CCCN1C(=O)C(O)(CC(=O)c2ccc(OC)c(OC)c2)c2ccccc21 (configuration not stated),22,0,-19%,4,-12,-1
Cn1c(-n2cccc2)c(-c2c(-c3ccc(F)cc3)[nH]c3c2c(=O)[nH]c(=O)n3C)c(=O)[nH]c1=O,0,0,?,-4,0,0
CN(C)CCN(C(=O)C1CCN(S(=O)(=O)c2cccs2)CC1)c1nc2ccc(F)cc2s1,5,-4,-16%,1,27,0
CCOCCCNC(=O)c1cc(Sc2cccc(Cl)c2)nc2ccccc12,7,-3,?,-12,-60*,-1
COc1ccc(S(=O)(=O)N(Cc2nc(-c3ccc(C)cc3)no2)C2CCCCC2)cc1,11,-1,-14%,-8,7,2
CC(C)Oc1ccc(CNC(=O)c2ccc3c(c2)nc2n3CCOC2)cc1,1,-2,4%,-4,1,0
NS(=O)(=O)c1ccc(CCNC(=O)C2CCCN2S(=O)(=O)c2cccc3nsnc23)cc1 (configuration not stated),1,-3,-24%,32*,-13,0
COc1ccccc1N1CCN(C(=O)c2cc(-c3ccc(C)cc3)on2)CC1,2,-4,-11%,-4,-45*,0
CCOc1ccc(S(=O)(=O)N2CCC(n3c(C)nc4cccnc43)CC2)cc1,34*,-6,-9%,0,-28,3
Cc1ccc2c(c1)-c1nc(-c3ccc4c(c3)NC(=O)CO4)cc(-c3ccc(Cl)cc3)c1CO2,-1,-2,-31%,-2,8,0
CC(C)CCNC(=O)C1CCN(Cc2cccc(OCc3ccccc3)c2)CC1,42*,-6,-9%,-2,-27,4
CCCN1CC(=O)N2C(c3cccc(OC)c3OC)c3[nH]c4ccccc4c3C[C@H]2C1=O (some centres not stated),13,-2,-7%,19,7,5
COc1cccc(-c2nc(SCc3cccc(Br)c3)n3[nH]c(=O)cc3n2)c1,2,-3,-23%,5,-11,0
CC(C)NCC(O)c1ccc(O)c(O)c1 (configuration not stated),1,1,-28%,36*,10,0
SMILES,D1 ag,D1 PAM,USP1-UAF1 inh,TRHR PAM,D1 antag,TRHR ag
CCCC[n+]1ccn(-c2nc3ccccc3nc2[N-]S(=O)(=O)c2ccc(Cl)cc2)c1,6,13,-4%,3,-40*,0
NC(=O)NC(=O)CC1S/C(=N/N=C2\CSC(=O)N2)NC1=O (configuration not stated),0,3,-25%,4,2,0
Cc1ccc2[nH]c(=O)c(CN(Cc3ccccc3)C(=S)NCCCN(C)C)cc2c1,4,-1,-9%,34*,-28,0
C=CCN(c1ccccc1)S(=O)(=O)c1cccc(C(=O)NC2CCN(Cc3ccccc3)CC2)c1,3,1,-5%,12,-37*,0
Cc1cc(S(=O)(=O)N2CCCC(N(C)CCc3ccccn3)C2)c(C)cc1Cl (configuration not stated),18,-15,-22%,-2,-54*,-1
CN1CCN(c2cc(N3CCc4ccccc4C3)c(F)cc2[N+](=O)[O-])CC1,8,-17,-25%,7,-54*,1
Cc1cc(C)c2c(=O)n(CC(=O)Nc3ccc(Cl)cc3)sc2n1,23,-10,-12%,6,-39*,2
CCc1ccc(OCC(=O)N(Cc2ccco2)Cc2ccco2)cc1,3,0,-15%,-5,-18,1
Cc1cccc(NC(=S)NNC(=O)c2ccccc2OC(F)F)c1,5,-4,-7%,-10,-40*,-1
CC(C)(C)C1CCC(OCC(O)CN2CCN(c3ccccn3)CC2)CC1 (configuration not stated),5,-2,-9%,-3,-3,0
O=C(Nc1nc2ccc(F)cc2s1)c1nc(S(=O)(=O)Cc2ccccc2F)ncc1Cl,0,12,-28%,-10,-34*,0
COc1ccc2oc(=O)cc(CN3CCN(c4ccc(F)cc4)CC3)c2c1,0,0,-17%,9,-2,-1
Cc1ccc(OCC(=O)Nc2c(Cl)ccc3nsnc23)cc1C,-1,2,-22%,3,6,-2
Cc1ccc(CN2C(=O)C(O)(CC(=O)c3ccc(C)cc3)c3ccccc32)cc1 (configuration not stated),-2,0,-11%,4,-2,-1
CC(C)(C)NC(=O)CN(C(=O)C1CSC(=O)C1)c1ccc2c(c1)OCCO2 (configuration not stated),-1,1,13%,0,-36*,0
CCc1ccc(-n2nc(CO)c(C(=O)NCCCc3ccccc3)n2)cc1,7,5,-20%,-4,-21,1
CCOc1ccc(N2C(=O)/C(=C/c3ccccc3)N=C2SC)cc1,3,-3,-15%,-1,-1,1
